Screening results as filed in PubChem BioAssay.
Hits are enriched below; roughly 6.5% of the tested compounds scored in any of these assays.
LASV entry inh: qHTS for Inhibitors of binding or entry into cells for Lassa Virus; Lassa virus pseudotype entry inhibition, cell reporter; Potency, µM (titrated, usually from 37.9 µM), for the others: top-dose activity change, negative = inhibition, usual class: inhibitors; 1.2% of 300,000 active; calls by dose curve; tested in HEK293 cells; further: potency means the concentration at half of the fitted maximal effect; nearly all actives have a fitted effect of over 50% in size
VACV mCherry inh: qHTS for Stage-Specific Inhibitors of Vaccinia Orthopoxvirus: mCherry Reporter Primary qHTS. 0.63% of 310,000 active. Vaccinia virus mCherry reporter infection, fluorescence. Potency, µM (series often up to 36.5 µM), for the others: at the top dose activity change, negative = inhibition, usual class: inhibitors; calls by dose curve; tested in A549 cells; further: potency means the concentration at half of the fitted maximal effect; nearly all actives have a fitted effect of over 35% in size
FMDV inh: High Throughput Screening for Foot and Mouth Disease Virus Antivirals; FMDV antiviral cell-based qHTS; Potency, µM (top dose mostly 57.9 µM), without a hit: at the highest dose activity change, negative = inhibition, most hits filed as inhibitors; 1.2% of 410,000 active; calls by dose curve; tested in HEK293T cells; further: read-out not given here; potency means the concentration at half of the fitted maximal effect; nearly all actives have a fitted effect of over 45% in size
MARV entry inh: qHTS for inhibitors of binding or entry into cells for Marburg Virus. Marburg virus pseudotyped entry inhibition, cell reporter. Potency, µM (highest dose often 37.8 µM), for inactives: top-dose activity change, negative = inhibition, hits mostly inhibitors. 1.8% of 300,000 active; calls by dose curve; tested in HEK293 cells; further: potency means the concentration at half of the fitted maximal effect
HCMV inh: qHTS Assay for inhibitors of the human cytomegalovirus (HCMV); 4.5% of 410,000 active; HFF cells, HCMV-luciferase reporter, 72 h; active compounds read low; activity change, negative = inhibition, % at 57.5 µM; in the data active means activity change below about -60%; inconclusive means no clear call, values can overlap the other calls; inactive means above about -39%
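Luciferase read-out from HCMV-luciferase-infected HFFs (MOI 1 PFU/cell) 72 h post infection at 37C; compounds added after 16 h cell attachment; activity normalized between buffer-only basal and Salinomycin (10uM) inhibitor controls.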
Vaccinia Venus: qHTS for Stage-Specific Inhibitors of Vaccinia Orthopoxvirus: Venus Reporter Primary qHTS | 0.46% of 330,000 active | Potency, µM (doses to about 36.5 µM), for inactives: at the highest dose activity change, negative = inhibition, actives largely listed as inhibitors | AID 720580, 2013 | Vaccinia virus Venus reporter expression, fluorescence; calls by dose curve; tested in A549 cells; further: potency means the concentration at half of the fitted maximal effect; nearly all actives have a fitted effect of over 30% in size
Active calls of the source: *; i = inactive; ? = inconclusive; · = no result given; ! = not active in a repeat; [ ] = another dose, or the depositor's remark. On the % scale 0 is the no-effect control and ±100 the full control effect.

SMILES | LASV entry inh | VACV mCherry inh | FMDV inh | MARV entry inh | HCMV inh | Vaccinia Venus
COCCn1c(=O)c(-c2cccc(C#N)c2)nc2cnc(N3CCN(C)CC3)nc21 | · | · | -16% | · | · | ·
CCN(C(C)=O)c1cnc(C=NNC(N)=S)c2ccccc12 | 8.9µM* | ? | 2% | ? | -97* | ?
COC(=O)c1ccccc1NC(=O)C1CCCN(C(=O)c2cnn(-c3ccc(F)cc3)c2-n2cccc2)C1 (stereo unspecified) | -4%[46.1 µM] | ? | ? | · | 7 | -28%
C=C(C)CN(CC)c1nc(N)c2c(N)nc3c(c2c1C#N)CC(=O)N3C12CC3CC(CC(C3)C1)C2 | ? | ? | ? | 2.5µM* | -69* | -24%
C=CCN=c1scc(C)n1/N=C/c1ccc(O)c(O)c1 | · | 0% | 77% | · | -97* | 4%
O=C1c2cccc3cccc(c23)C(=O)N1CC1CCN(CC(O)COc2ccc3ccccc3c2)CC1 (stereo unspecified) | · | · | ? | -1% | -19 | ·
CC1=NOC(=O)/C1=C\c1ccc(-c2cccc(Cl)c2)o1 | ? | ? | 40µM* | ? | · | -40%
Cc1cc(C)n(-c2ccc(C(=O)Nc3ccc(S(=O)(=O)NCc4ccco4)cc3)cc2)n1 | ? | ? | ? | 13µM*! | -96* | ?
CN(N)c1ccc2c(C(F)(F)F)cc(C(F)(F)F)nc2n1 | 11% | -54% | -4% | 23%[46.1 µM] | ? | -5%
CC(=O)c1c(C)[nH]c(C(=O)CN(C)CC(=O)Nc2ccccc2Cl)c1C | ? | -14% | ? | ? | -15 | -10%
OC(c1cccnc1)c1ccc2c(c1)CN(Cc1cn(-c3ccccc3)nc1-c1ccccc1)CCO2 (stereo unspecified) | · | -13% | -18% | · | · | 4%
CCOc1ccc(C(=O)NCC(=O)OCc2c(F)cccc2Cl)cc1 | 5% | -14% | 19% | ? | -67* | -6%
CCOC(=O)c1cc(-c2ccccc2)n(CC(=O)Nc2ccc(CC)cc2)c1C | 0%[46.1 µM] | -25% | 6% | · | 45 | -23%
Cc1ccc(C(=O)NC(=C(Cl)Cl)S(=O)(=O)c2ccc(C)cc2)cc1 | ? | ? | 18µM* | ? | -60* | ?
CCn1cc(C(=O)NCc2cccc(C(F)(F)F)c2)c(=O)c2ccc(C)nc21 | · | · | -25% | · | -69* | ·
c1cn(-c2ncnc3sc4c(c23)CCCC4)cn1 | 21% | · | 0% | 0% | -70* | ?
Cc1ccc(-c2onc(C)c2C)cc1S(=O)(=O)NCc1ccco1 | 7%[46.1 µM] | i | 30% | · | -1 | -12%
O=S(=O)(Nc1cc(Sc2ncn[nH]2)c(O)c2ccccc12)c1ccccc1 | ? | 6.3µM* | 25µM* | ? | -99* | 2.5µM*
O=C1CN(C(=O)c2ccc(S(=O)(=O)N3CCCCC3)cc2)C(c2ccc(F)cc2)c2cc(Cl)ccc2N1 (stereo unspecified) | ? | -17% | ? | 8.9µM* | -4 | -10%
CCN1CCN(c2ccc(S(=O)(=O)N3CCCCC3)cc2NC(=O)/C=C/c2ccc([N+](=O)[O-])cc2)CC1 | -15% | ? | ? | ? | -19 | -13%
CCC(C)(C)c1ccc(OCCCC[n+]2cccc(C)c2)c(C(C)(C)CC)c1 | ? | ? | 32µM* | ? | -101* | ?
CCN1CCN(c2sc(S(=O)(=O)CC)nc2S(=O)(=O)c2ccc(C)cc2)CC1 | · | ? | -2% | · | -72* | -21%
Cc1ccc(NC(=O)N2CCCN(Cc3ccc(F)cc3)C2)cc1C | -17% | · | -22% | 6.3µM* | 17 | -23%
CN(C)/N=C/c1ccc(P(c2ccc(/C=N/N(C)C)o2)c2ccc(/C=N/N(C)C)o2)o1 | ? | -24% | 17% | ? | -62* | -6%
COC(=O)C1=CN(c2ccc(C(C)(C)C)cc2)C(N)=C(C#N)C1c1ccc(OC)cc1 (stereo unspecified) | · | ? | -25% | · | -77* | -8%
SMILES | LASV entry inh | VACV mCherry inh | FMDV inh | MARV entry inh | HCMV inh | Vaccinia Venus
O=C1C(Cl)=C(Nc2ccccc2)C(=O)c2ccccc21 | ? | i | 40µM* | ? | 0 | -1%
O=C(C[n+]1cccc(Br)c1)c1cccc([N+](=O)[O-])c1 | · | -7% | · | · | · | 2%
Cc1nn(-c2ccccc2)c(C)c1NC(=O)COc1ccccc1C#N | · | -5% | -5% | · | -35 | -6%
CN1/C(=C\C=N\NC(=O)c2ccc(O)cc2)C(C)(C)c2ccccc21 | ? | i | 28µM* | ? | -90* | 38%
Cc1ccc(Oc2ccccc2NC(=O)CSCC(=O)Nc2cc(C)on2)cc1 | ? | -1% | ? | 13µM* | -75* | -17%
O=C(O)c1ccc(NC2=C(Cl)C(=O)c3ccccc3C2=O)cc1 | · | · | 25µM* | · | ? | ·
COC(=O)c1cc(=O)nc(NN=Cc2ccccc2O)s1 | · | · | · | · | -26 | ·
CCCCNC(=O)c1ccc(CNc2c(N3CCC(C(=O)OCC)CC3)c(=O)c2=O)cc1 | -3% | i | -4% | ? | -61*! | -5%
COc1ccc(C(=O)COC(=O)c2ccc(N(C)C)cc2)cc1 | -1%[46.1 µM] | 0% | 25% | 0%[46.1 µM] | -10 | -11%
O=C(CCCN1C(=O)/C(=C\c2cccc(Br)c2)SC1=S)Nc1cccnc1 | ? | ? | -25% | 4.5µM* | -99* | ?
CNc1ncnc2c1ncn2[C@H]1C[C@H](O)[C@@H](CO)O1 | · | -4% | 3% | · | · | 4%
CCCS(=O)(=O)c1nc(S(=O)(=O)c2ccc(C)cc2)c(N2CCN(C)CC2)s1 | · | · | 0% | · | ? | ·
O=C(C[n+]1csc2ccccc21)c1cccc([N+](=O)[O-])c1 | · | -13% | · | · | · | -8%
CNc1nc(NCc2cccc(OC)c2)c2sccc2n1 | · | 12% | ? | · | ? | -11%
Clc1cccc(N/N=C/c2ccc(N3CCOCC3)s2)c1 | 4% | -9% | ? | 17% | -83* | -3%
COc1cccc(CN(C)C(=O)c2cnn(-c3nccc(-c4ccc5c(c4)OCO5)n3)c2C)c1 | · | -10% | 53% | · | · | -2%
CCOC(=O)c1c(NC(=O)COC(=O)Cn2cnc3ccccc32)sc(C)c1C | 17% | 10µM* | -6% | -8% | 18 | ?
O=c1c2ccccc2sn1-c1ccccc1 | ? | i | ? | ? | -83* | -21%
CCC(C)n1c(SCc2ccc([N+](=O)[O-])cc2)nc2ccsc2c1=O (stereo unspecified) | ? | -23% | ? | 13µM* | -23 | -10%
Cc1ccc(NS(=O)(=O)c2cc(C(=O)NCCSC3CCCCC3)ccc2C)cc1 | ? | · | -8% | ? | -32 | ·
CC(C)(C)c1cccc(/C=N\O)c1O | · | · | · | 0% | · | ·
O=C(O)c1ccc(/C=N/Nc2cccc(C(F)(F)F)c2)cc1 | · | -7% | 12% | -19%[46.1 µM] | 21 | -5%
COc1cc(OC)c(OC)cc1/C=C/c1nccc2ccccc12 | · | -21% | · | · | · | -21%
